# Test results published in paper PMC8384837, “Expanding the binding specificity for RNA recognition by a PUF domain”.
# Key:
# Assay in all cases: yeast three-hybrid, YBZ-1, SC-Leu-His + 0.5 mM 3-AT, 4 days
# Details in all cases: tags: N-Gal4 AD-HA kept; label: inside an RPR1-promoter hybrid RNA with tandem MS2 sites; ssRNA
# PUM1 PUF domain R2-MWR = PUM1 PUF domain R2-MWR (Homo sapiens, UniProt Q14671 828-1176, N899M;Y900W;Q903R)
# Summary of the method: (§1)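 Sequencing with Illumina followed PCR amplification of the repeat regions from transformants grown four days on SC-Leu (input) or SC-Leu-His + 0.5 mM 3-AT (selection). The transformants were strain YBZ-1 with a LexA–MS2 coat fusion and a HIS3 reporter, carrying Pumilio-1 PUF domain libraries and matching RNA elements. The interaction score is the log change in variant frequency from input to selection, computed in log2 with a pseudocount of 1 for absent variants.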
# PUM1 PUF domain R2-DWQ = PUM1 PUF domain R2-DWQ (Homo sapiens, UniProt Q14671 828-1176, N899D;Y900W)
# Summary of the method: as §1
# PUM1 PUF domain R7-RRK = PUM1 PUF domain R7-RRK (Homo sapiens, UniProt Q14671 828-1176, S1079R;N1080R;E1083K)
# Summary of the method: as §1
# PUM1 PUF domain R8-RWT = PUM1 PUF domain R8-RWT (Homo sapiens, UniProt Q14671 828-1176, N1122R;Y1123W;Q1126T)
# Summary of the method: as §1
# PUM1 PUF domain R6-VWK = molecular target: T1, PUM1 PUF domain R6-VWK (Homo sapiens, UniProt Q14671 828-1176, N1043V;Y1044W;Q1047K)
# T1 sequence: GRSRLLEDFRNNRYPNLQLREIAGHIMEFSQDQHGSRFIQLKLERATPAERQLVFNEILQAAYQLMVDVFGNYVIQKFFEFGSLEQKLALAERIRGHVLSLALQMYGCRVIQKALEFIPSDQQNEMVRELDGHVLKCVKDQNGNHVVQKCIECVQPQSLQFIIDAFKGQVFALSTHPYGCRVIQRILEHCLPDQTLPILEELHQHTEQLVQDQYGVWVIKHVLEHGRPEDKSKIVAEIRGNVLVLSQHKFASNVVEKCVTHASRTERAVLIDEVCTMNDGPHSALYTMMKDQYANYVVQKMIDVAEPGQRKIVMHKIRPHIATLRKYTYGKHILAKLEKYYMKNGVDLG
# Summary of the method: as §1
# PUM1 PUF domain R2-LFV = PUM1 PUF domain R2-LFV (Homo sapiens, UniProt Q14671 828-1176, N899L;Y900F;Q903V)
# Summary of the method: as §1
# PUM1 PUF domain R4-FHR = PUM1 PUF domain R4-FHR (Homo sapiens, UniProt Q14671 828-1176, N971F;Q975R)
# Summary of the method: as §1
# PUM1 PUF domain R1-KME = PUM1 PUF domain R1-KME (Homo sapiens, UniProt Q14671 828-1176, S863K;R864M;Q867E)
# Summary of the method: as §1
sequence,measurement,setting,value
GGCUAGAACUAGUGGAUCCCCCGGCGCCCGGCGGCUCGAGCCCGGGUAAGUGUAAACAGUCUGCAUGCCGCCGGGCGCCAUGCCUGCAGGUCGACUCUAGAAAACAUG,binding signal,PUM1 PUF domain R2-MWR,5.06 log2 enrichment (interaction score)
same,binding signal,PUM1 PUF domain R2-DWQ,4.49 log2 enrichment (interaction score)
GGCUAGAACUAGUGGAUCCCCCGGCGCCCGGCGGCUCGAGCCCGGGUAAGUCUAAAUAGUCUGCAUGCCGCCGGGCGCCAUGCCUGCAGGUCGACUCUAGAAAACAUG,binding signal,PUM1 PUF domain R7-RRK,1.72 log2 enrichment (interaction score)
GGCUAGAACUAGUGGAUCCCCCGGCGCCCGGCGGCUCGAGCCCGGGUAAGUUUAAAUAGUCUGCAUGCCGCCGGGCGCCAUGCCUGCAGGUCGACUCUAGAAAACAUG,binding signal,PUM1 PUF domain R7-RRK,4.3 log2 enrichment (interaction score)
GGCUAGAACUAGUGGAUCCCCCGGCGCCCGGCGGCUCGAGCCCGGGUAAGCGUAAAUAGUCUGCAUGCCGCCGGGCGCCAUGCCUGCAGGUCGACUCUAGAAAACAUG,binding signal,PUM1 PUF domain R8-RWT,5.51 log2 enrichment (interaction score)
GGCUAGAACUAGUGGAUCCCCCGGCGCCCGGCGGCUCGAGCCCGGGUAAGUGUAAAUAGUCUGCAUGCCGCCGGGCGCCAUGCCUGCAGGUCGACUCUAGAAAACAUG,binding signal,PUM1 PUF domain R8-RWT,4.9 log2 enrichment (interaction score)
same,binding signal,PUM1 PUF domain R6-VWK,5.58 log2 enrichment (interaction score)
GGCUAGAACUAGUGGAUCCCCCGGCGCCCGGCGGCUCGAGCCCGGGUAAGUGUAAAAAGUCUGCAUGCCGCCGGGCGCCAUGCCUGCAGGUCGACUCUAGAAAACAUG,binding signal,PUM1 PUF domain R2-DWQ,7.04 log2 enrichment (interaction score)
same,binding signal,PUM1 PUF domain R2-LFV,4.38 log2 enrichment (interaction score)
GGCUAGAACUAGUGGAUCCCCCGGCGCCCGGCGGCUCGAGCCCGGGUAAGUGUAUAUAGUCUGCAUGCCGCCGGGCGCCAUGCCUGCAGGUCGACUCUAGAAAACAUG,binding signal,PUM1 PUF domain R4-FHR,3.37 log2 enrichment (interaction score)
GGCUAGAACUAGUGGAUCCCCCGGCGCCCGGCGGCUCGAGCCCGGGUAAGUGUAAAUCGUCUGCAUGCCGCCGGGCGCCAUGCCUGCAGGUCGACUCUAGAAAACAUG,binding signal,PUM1 PUF domain R1-KME,4.22 log2 enrichment (interaction score)
